# Compound activity: PubChem, The Scripps Research Institute Molecular Screening Center
# GALR2 antag = blocks the human galanin receptor 2; O43603; GALR2-expressing cells, antagonist mode; hit rate 0.39% among 140,000; AID 828; inhibition, % at 4 µM; in the data active = inhibition above about 27%;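 note: cells stimulated with galanin 1-16 at roughly its EC80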
# S1P2 ag = activates the human S1P2 receptor; O95136; S1P2-expressing cell line, agonist reporter read-out; activation, % at 4.5 µM; hit rate 0.46% among 97,000; AID 729; in the data active = activation above about 16%
# Target sequence (O95136 whole entry, looked up): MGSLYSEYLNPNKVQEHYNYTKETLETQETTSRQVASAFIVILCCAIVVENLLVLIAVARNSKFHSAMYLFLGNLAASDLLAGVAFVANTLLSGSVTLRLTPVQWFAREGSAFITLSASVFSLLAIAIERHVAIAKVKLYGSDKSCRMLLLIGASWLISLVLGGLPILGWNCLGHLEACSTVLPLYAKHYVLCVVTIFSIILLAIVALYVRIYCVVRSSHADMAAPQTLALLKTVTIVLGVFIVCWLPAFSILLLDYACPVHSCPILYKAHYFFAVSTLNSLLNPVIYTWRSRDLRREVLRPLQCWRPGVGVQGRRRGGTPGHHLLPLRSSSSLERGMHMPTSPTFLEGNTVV
# S1P2 antag = S1P2 (human) receptor antagonism; O95136; hit rate 0.21% among 97,000; inhibition, % at 5 µM; cell-based S1P2 antagonist assay, inhibition at 5 uM; in the data active = inhibition above about 45%;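 note: CRE beta-lactamase reporter cells expressing human S1P2 stimulated with S1P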
# GALR2 ag = GALR2 (human) receptor agonism | activation, % (concentration not given with the values) | GALR2-expressing cells, agonist activation read-out | hit rate 0.48% among 140,000 | AID 803; in the data active = activation above about 5%, passing the limit was not always enough
# Numbers stand for hits; n = inactive; x = no result given. Most compounds without a hit are left out; they make up all but 1.1% or so of the library.
SMILES,GALR2 antag,S1P2 ag,S1P2 antag,GALR2 ag
Cc1cc(/C=C2/SC(=S)N(c3cccc(C(F)(F)F)c3)C2=O)c(C)n1-c1cccnc1,34.8,n,81.7,n
Cc1cc(C(=O)CN2C(=O)CCC2=O)c(C)n1Cc1ccccc1,n,150.3,n,n
COc1ccc(OC)c(N=c2oc3cc(O)ccc3cc2C(N)=O)c1,n,n,n,5.3
Cc1cc(C)n(-c2nc(NCCCO)c3c4c(sc3n2)CCCC4)n1,n,n,n,36
Cc1cc(-n2c(=O)c(C#N)cc3c(=O)n4cccc(C)c4nc32)no1,n,x,x,19.1
Cc1ccc(CNc2nc(C)nc3sc4c(c23)CCC4)cc1,n,n,n,n
Cc1cccc2cc(C(c3nnnn3CC3CCCO3)N3CCc4ccccc4C3)c(=O)[nH]c12 (stereo unspecified),n,127.8,n,n
CCCn1nc(NC(=O)c2ccncc2)c2cc3ccccc3nc21,n,n,n,n
N=c1c(C(=O)NCc2ccc(F)cc2)cc2c(=O)n3ccccc3nc2n1CCCN1CCOCC1,n,x,x,9.7
O=C(NC1CCCC1)C(c1ccsc1)N(CCc1ccccc1)C(=O)Cc1cccs1 (stereo unspecified),n,x,x,6.0
CN(C)CCCOc1nc2c(c(=O)n(C)c(=O)n2C)n1C,n,n,n,n
Cc1ccc(SCC(=O)Nc2ccc(N3CCN(C)CC3)c(F)c2)cc1,n,n,n,7.8
CN(Cc1ccccc1)c1nc(N)c([N+](=O)[O-])c(Nc2cccc(F)c2)n1,n,22.3,n,n
Brc1ccc2[nH]c3c(N4CCc5ccccc5C4)ncnc3c2c1,n,n,n,n
Cc1ccc2nc3c(cc2c1)c(NC(=O)c1ccccn1)nn3CC(C)C,n,18.6,n,n
COc1ccc(OC)c(C2C(C(=O)Nc3nc4ccccc4s3)=C(C)NC3=C2C(=O)CCC3)c1 (stereo unspecified),n,23.7,n,14.2
Cc1cc(C)c(NC(=O)CSc2ccc3nnc(CCNC(=O)c4ccccc4)n3n2)c(C)c1,n,x,x,n
Cc1ccc(/C(N)=N/OC(=O)c2ccco2)cc1,n,n,n,n
COc1ccc(C(=O)c2ccc(N(C)C)cc2)c(OC)c1,n,n,n,n
O=C1c2ccccc2C(=O)N1Cc1cc(-c2ccc(Cl)cc2)no1,n,n,n,n
CCOC(=O)c1cnn(-c2nc3c(C)cccc3s2)c1C(F)(F)F,n,n,n,n
Cc1cccc(C2=NC(C(F)(F)F)(C(F)(F)F)c3c(n(-c4ccc(F)cc4)c(=O)[nH]c3=O)N2)c1,n,x,x,n
Cc1ccc(S(=O)(=O)N/N=C/c2cccc([N+](=O)[O-])c2)cc1,n,x,x,n
Cc1cc(C)n(-c2nc(NCC(C)O)c3c4c(sc3n2)CCCC4)n1 (stereo unspecified),n,n,n,8.8
CCN(CC)Cc1c(O)c(Cl)cc2c(C)c(C)c(=O)oc12,n,n,n,n
SMILES,GALR2 antag,S1P2 ag,S1P2 antag,GALR2 ag
Cc1nn(-c2cccc(Cl)c2)c(Cl)c1/C=N/NC(=O)c1cccs1,n,x,x,5.0
CC1(C)C=C(c2ccc(C=O)s2)CC(C)(C)N1,n,n,n,n
Cc1ccc(-n2c(=O)c(C#N)cc3c(=O)n4ccccc4nc32)cc1,n,x,x,8.7
CCCCN1C=C(C(=O)OC)C(c2ccccc2C(F)(F)F)C(C(=O)OC)=C1,n,19,n,n
Cn1c(-c2sc(=S)n(-c3ccccc3)c2N)nc2ccccc21,n,32.2,n,n
O=C(O)c1ccc2c(c1)C(=O)N(c1ccc(Cl)cn1)C2=O,n,n,n,n
COc1ccc(-n2cnc3c(cnn3CCC#N)c2=N)cc1,n,n,n,n
NC(=O)c1cc2ccc(O)cc2oc1=NCc1ccccc1,n,x,x,44.7
CC(C)n1c(=NC(=O)c2ccco2)c(C#N)cc2c(=O)n3ccccc3cc21,n,x,x,6.3
O=C(Nc1nc2ccccc2s1)c1cc2c(s1)-c1ccccc1OC2,n,40,n,n
CCNS(=O)(=O)c1ccc(NC(=O)c2ccc(Cn3cc(Br)cn3)o2)cc1,n,x,x,n
COc1ccc(N(C(=O)Cc2cccs2)C(C(=O)NC2CCCCC2)c2cccn2C)cc1OC (stereo unspecified),n,n,n,n
COc1ccc(-c2nnc3c4ccccc4c(C)nn23)cc1S(=O)(=O)N1CCN(CCO)CC1,n,17.3,n,n
CC(C)C(c1nnnn1C(C)(C)C)N1CCC(Cc2ccccc2)CC1 (stereo unspecified),n,x,x,n
Cc1nc(N2CCN(S(=O)(=O)c3cccc4nonc34)CC2)c2c3c(sc2n1)CCCC3,n,x,x,n
Cc1ccc2c(c1)C(=O)c1ccccc1CS2=O (stereo unspecified),n,x,x,n
CCCn1c(=N)c(C#N)cc2c(=O)n3ccccc3nc21,n,x,x,n
Cc1cc(Nc2ccc(Cl)cc2)nc(NCc2ccccc2)n1,n,x,x,n
c1ccc(-n2nnnc2Oc2cccc3cccnc23)cc1,n,n,n,n
Cc1cc(SCC#N)n2nc(C)c(-c3ccccc3)c2n1,n,16,n,n
